Among the data in PubChem BioAssay (Tox21) are Potency and activity change, negative = cytotoxicity values, retold here.

Inconclusive results are not listed. Entries that show only a call come without a potency. Values without a mark were called inactive. Calls of active or inactive are those of the source. Calls follow the shape of the dose curve; as a rule, active = well fitted cell-killing curve with a large enough effect in the repeat runs; inconclusive = weak or mixed curves, or effect the other way; inactive = flat fitted curve, though single readings scatter.
Potency is read from the fitted curve at half-maximal effect.

The assay in a line: cAMP Responsive Elements (CRE) small molecule agonists, cell-based qHTS assay: qHTS cell viability counter screen (AID 2060914). Also: nearly all actives have a fitted effect of over 50% in size. The following applies: CRE-bla HEK293T viability, CellTiter-Glo luminescence, 5 h; series mostly up to 92.4 µM. The method in brief: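 Luminescence read-out (CellTiter-Glo, 30 min RT) of ATP-based viability in CRE-bla HEK 293T cells, run in the same wells as the β-lactamase reporter assay after 3 h compound treatment at 37 °C.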
For orientation: In qHTS, concentration-response curves come from the screen itself.
Regarding `NS(=O)(=O)c1cc(C2(O)NC(=O)c3ccccc32)ccc1Cl` (stereo not given), the Potency entry was “inactive”.

Take `COc1ccc(/C(C)=C/C(=O)O)c(OC)c1`: the Potency entry was “inactive”. Same read-out and setting: as for `CC(=O)O[C@]1(C(C)=O)CC[C@H]2[C@@H]3C=C(Cl)C4=CC(=O)CC[C@]4(C)[C@H]3CC[C@@]21C`, the entry is “inactive”; as for `C=C(C)C(=O)OCC(O)COc1ccc(C(C)(C)c2ccc(OCC(O)COC(=O)C(=C)C)cc2)cc1` (stereo not given), 61.1 µM (active). On the same count and under the same terms, the same measure for `O=C(Nc1ccccc1)Nc1ccccc1`: “inactive”; for `CCC(C)C1CCCCC1=O` (stereo not given): “inactive”; for `OC[C@@H](O)[C@H](O)[C@H](O)[C@@H](O)CO`: “inactive”. As to `C=CCSSCCC`, the Potency result was “inactive”.

As for `CC(NCCC(c1ccccc1)c1ccccc1)c1ccccc1` (stereo not given), the Potency entry was “inactive”.

Take `C[C@H](N)[C@H](O)c1cccc(O)c1`: the Potency entry is “inactive”. Still for that read-out and setting: the same measure for `Nc1ncnc(Nc2ccccc2)n1`: “inactive”. Same read-out and setting: as for `CCNC(=O)C(C)OC(=O)Nc1ccccc1` (stereo not given), the entry is “inactive”; as for `C=CC(O)CCCCC` (stereo not given), “inactive”. Still for that read-out and setting: as for `CCOC(=O)[C@H](CCc1ccccc1)N[C@@H](C)C(=O)N1[C@H](C(=O)O)C[C@@H]2CCC[C@@H]21`, the entry is “inactive”; as for `NC(=O)C1(N2CCCCC2)CCN(CCCN2c3ccccc3CCc3ccc(Cl)cc32)CC1`, “inactive”; as for `OC[C@]1(O)OC[C@@H](O)[C@H](O)[C@@H]1O`, “inactive”. Regarding `O=S(O)(O)=S`, the activity change, negative = cytotoxicity is 9.38% [at 8.39 µM].

Turning to `CC(C)CC(=O)O`, the Potency entry was “inactive”.

On to `C[C@H](NC(CCc1ccccc1)C(=O)O)C(=O)N1CCC[C@H]1C(=O)O` (stereo not given in full), for which the Potency result is “inactive”.

`CC12CCCC=C1C(=O)OC2=O` (stereo not given): the Potency result is “inactive”.

For the compound `CNC(=O)Nc1ccc(Cl)c(Cl)c1`, the Potency entry was “inactive”. On the same count and under the same terms, the same measure for `Cc1ccccc1N=Nc1ccc(N=Nc2c(O)ccc3ccccc23)c(C)c1`: “inactive”. Consider `O=S(=O)(O)c1cc(I)c(O)c2ncccc12`, for which the Potency result was “inactive”. Same read-out and setting: the same measure for `CC1(C)OC[C@@H](COC(=O)CCc2ccc(OC[C@@H](O)CNCCNC(=O)N3CCOCC3)cc2)O1`: “inactive”; for `CCCCCC1CCCC(=O)O1` (stereo not given): “inactive”. As for `Cn1cc(S(C)=O)c(=O)c2ccc(F)cc21` (stereo not given), the Potency result was “inactive”. Consider `CCCCCCCCOc1ccc(C(=O)c2ccccc2)c(O)c1`, for which the Potency result is “inactive”. Turning to `COC(=O)/C=C(\C)CCC=C(C)C`, the Potency result is “inactive”. Same read-out and setting: as for `C/C(=N\O)[C@@H](C)NCC(C)(C)CN[C@H](C)/C(C)=N/O`, the entry is “inactive”; as for `COc1ccc(-c2cc(C(F)F)nn2-c2ccc(S(N)(=O)=O)cc2)cc1F`, “inactive”.

With `c1cc[c]([Bi]([c]2ccccc2)[c]2ccccc2)cc1`, the Potency result is “inactive”.

Consider `CC(C)(C)CC(C)(C)c1ccc(Nc2ccc(C(C)(C)CC(C)(C)C)cc2)cc1`, for which the activity change, negative = cytotoxicity was 6.62% [at 8.39 µM]. Consider `CCCCCC(CO)CCC` (stereo not given), for which the Potency result was “inactive”. Still for that read-out and setting: the same measure for `NNC(=O)CP(=O)(c1ccccc1)c1ccccc1`: “inactive”; for `COCCCCCCCCOCCC[Si](C)(O[Si](C)(C)C)O[Si](C)(C)C`: “inactive”.

For the compound `CC(=O)SC[C@@H](C)C(=O)N1CCC[C@H]1C(=O)N[C@@H](Cc1ccccc1)C(=O)O`, the Potency result is “inactive”.

On to `C=CCOc1c(Br)cc(Br)cc1Br`, for which the Potency result is “inactive”. On the same count and under the same terms, the same measure for `O=C1CCCc2c1cc1ccc3cccc4ccc2c1c34`: “inactive”. Same read-out and setting: as for `CCCN1CCCC[C@H]1C(=O)Nc1c(C)cccc1C`, the entry is “inactive”. The same measure, in the same setting: the same measure for `CC(=O)N(CC(O)CN(C(C)=O)c1c(I)c(C(=O)NCC(O)CO)c(I)c(C(=O)NCC(O)CO)c1I)c1c(I)c(C(=O)NCC(O)CO)c(I)c(C(=O)NCC(O)CO)c1I` (stereo not given): “inactive”.
